# Results as given in the supplement of paper PMC4466140.
# B1: unnamed (peptide)
# chain: GTIARPLFLVVLFFI
# B2: unnamed (peptide)
# chain: NAGIRPKFILALNDE
# How the values were obtained:
# Test in all cases: SPOT peptide array binding signal intensity (averaged, normalized) (arbitrary units (background-subtracted, floor 0; scale differs between SH3 domains)); higher = stronger binding of the SH3 domain to the peptide
# AgAbp1 = biological target: AgAbp1
# How it was run: (§1)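 Peptides were synthetic 15-mers on cellulose membranes, with every cysteine replaced by serine. They were incubated overnight at 4°C with GST-SH3 domains from four yeast species at 10 μg/ml in TBS-based blocking buffer. Binding signal, the replicate-averaged normalized and background-subtracted spot intensity, is in arbitrary units that differ between domains.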
# AgBbc1 = biological target: AgBbc1
# How it was run: as §1
# AgBem1-D1 = biological target: AgBem1-D1
# How it was run: as §1
# AgBzz1-D1 = biological target: AgBzz1-D1
# How it was run: as §1
# AgBzz1-D2 = biological target: AgBzz1-D2
# How it was run: as §1
# AgCyk3 = biological target: AgCyk3
# How it was run: as §1
# AgFus1 = biological target: AgFus1
# How it was run: as §1
# AgHof1 = biological target: AgHof1
# How it was run: as §1
# AgHse1 = biological target: AgHse1
# How it was run: as §1
# AgLsb1 = biological target: AgLsb1
# How it was run: as §1
# AgLsb4 = biological target: AgLsb4
# How it was run: as §1
# AgMyo5 = biological target: AgMyo5
# How it was run: as §1
# AgNbp2 = biological target: AgNbp2
# How it was run: as §1
# AgRvs167 = biological target: AgRvs167
# How it was run: as §1
# AgSho1 = biological target: AgSho1
# How it was run: as §1
# AgSla1-D1-D2 = biological target: AgSla1-D1-D2
# How it was run: as §1
# AgSla1-D3 = biological target: AgSla1-D3
# How it was run: as §1
# CaAbp1-D1 = biological target: CaAbp1-D1
# How it was run: as §1
# CaAbp1-D2 = biological target: CaAbp1-D2
# How it was run: as §1
# CaBbc1 = biological target: CaBbc1
# How it was run: as §1
# CaBem1-D1 = biological target: CaBem1-D1
# How it was run: as §1
# CaBzz1-D1 = biological target: CaBzz1-D1
# How it was run: as §1
# CaBzz1-D2 = biological target: CaBzz1-D2
# How it was run: as §1
# CaCyk3 = biological target: CaCyk3
# How it was run: as §1
# CaFus1 = biological target: CaFus1
# How it was run: as §1
# CaHof1 = biological target: CaHof1
# How it was run: as §1
# CaHse1 = biological target: CaHse1
# How it was run: as §1
# CaLsb1 = biological target: CaLsb1
# How it was run: as §1
# CaLsb4 = biological target: CaLsb4
# How it was run: as §1
# CaMyo5 = biological target: CaMyo5
# How it was run: as §1
# CaNbp2 = biological target: CaNbp2
# How it was run: as §1
# CaRvs167 = biological target: CaRvs167
# How it was run: as §1
# CaRvs167-3 = biological target: CaRvs167-3
# How it was run: as §1
# CaSho1 = biological target: CaSho1
# How it was run: as §1
# CaSla1-D1-D2 = biological target: CaSla1-D1-D2
# How it was run: as §1
# CaSla1-D3 = biological target: CaSla1-D3
# How it was run: as §1
# ScAbp1 = biological target: ScAbp1
# How it was run: as §1
# ScBbc1 = biological target: ScBbc1
# How it was run: as §1
# ScBem1-D1 = biological target: ScBem1-D1
# How it was run: as §1
# ScBzz1-D1 = biological target: ScBzz1-D1
# How it was run: as §1
# ScBzz1-D2 = biological target: ScBzz1-D2
# How it was run: as §1
# ScCyk3 = biological target: ScCyk3
# How it was run: as §1
# ScFus1 = biological target: ScFus1
# How it was run: as §1
# ScHof1 = biological target: ScHof1
# How it was run: as §1
# ScHse1 = biological target: ScHse1
# How it was run: as §1
# ScLsb1 = biological target: ScLsb1
# How it was run: as §1
# ScLsb2 = biological target: ScLsb2
# How it was run: as §1
# ScLsb3 = biological target: ScLsb3
# How it was run: as §1
# ScLsb4 = biological target: ScLsb4
# How it was run: as §1
# ScMyo3 = biological target: ScMyo3
# How it was run: as §1
# ScMyo5 = biological target: ScMyo5
# How it was run: as §1
# ScNbp2 = biological target: ScNbp2
# How it was run: as §1
# ScPex13 = biological target: ScPex13
# How it was run: as §1
# ScRvs167 = biological target: ScRvs167
# How it was run: as §1
# ScSho1 = biological target: ScSho1
# How it was run: as §1
# ScSla1-D1-D2 = biological target: ScSla1-D1-D2
# How it was run: as §1
# ScSla1-D3 = biological target: ScSla1-D3
# How it was run: as §1
# SpAbp1-D1 = biological target: SpAbp1-D1
# How it was run: as §1
# SpBbc1 = biological target: SpBbc1
# How it was run: as §1
# SpBzz1-D1 = biological target: SpBzz1-D1
# How it was run: as §1
# SpBzz1-D2 = biological target: SpBzz1-D2
# How it was run: as §1
# SpCyk3 = biological target: SpCyk3
# How it was run: as §1
# SpHof1 = biological target: SpHof1
# How it was run: as §1
# SpHof1-2 = biological target: SpHof1-2
# How it was run: as §1
# SpHof1-3 = biological target: SpHof1-3
# How it was run: as §1
# SpHse1 = biological target: SpHse1
# How it was run: as §1
# SpLsb1 = biological target: SpLsb1
# How it was run: as §1
# SpLsb4 = biological target: SpLsb4
# How it was run: as §1
# SpMyo1 = biological target: SpMyo1
# How it was run: as §1
# SpNbp2 = biological target: SpNbp2
# How it was run: as §1
# SpPex13 = biological target: SpPex13
# How it was run: as §1
# SpRvs167 = biological target: SpRvs167
# How it was run: as §1
# SpSla1-D1-D2 = biological target: SpSla1-D1-D2
# How it was run: as §1
# SpSla1-D3 = biological target: SpSla1-D3
# How it was run: as §1
binder,measurement,setting,value
B1,SPOT peptide array binding signal intensity,AgAbp1,≤ 0
same,SPOT peptide array binding signal intensity,AgBbc1,1.25
same,SPOT peptide array binding signal intensity,AgBem1-D1,33
same,SPOT peptide array binding signal intensity,AgBzz1-D1,18
same,SPOT peptide array binding signal intensity,AgBzz1-D2,13.5
same,SPOT peptide array binding signal intensity,AgCyk3,8
same,SPOT peptide array binding signal intensity,AgFus1,1900
same,SPOT peptide array binding signal intensity,AgHof1,0.75
same,SPOT peptide array binding signal intensity,AgHse1,428
same,SPOT peptide array binding signal intensity,AgLsb1,≤ 0
same,SPOT peptide array binding signal intensity,AgLsb4,580
same,SPOT peptide array binding signal intensity,AgMyo5,0.5
same,SPOT peptide array binding signal intensity,AgNbp2,57
same,SPOT peptide array binding signal intensity,AgRvs167,1.33
same,SPOT peptide array binding signal intensity,AgSho1,338
same,SPOT peptide array binding signal intensity,AgSla1-D1-D2,≤ 0
same,SPOT peptide array binding signal intensity,AgSla1-D3,1.75
same,SPOT peptide array binding signal intensity,CaAbp1-D1,56.5
same,SPOT peptide array binding signal intensity,CaAbp1-D2,28.5
same,SPOT peptide array binding signal intensity,CaBbc1,2
same,SPOT peptide array binding signal intensity,CaBem1-D1,15.5
same,SPOT peptide array binding signal intensity,CaBzz1-D1,88
same,SPOT peptide array binding signal intensity,CaBzz1-D2,23.5
same,SPOT peptide array binding signal intensity,CaCyk3,10
same,SPOT peptide array binding signal intensity,CaFus1,3640
same,SPOT peptide array binding signal intensity,CaHof1,16.5
same,SPOT peptide array binding signal intensity,CaHse1,126
same,SPOT peptide array binding signal intensity,CaLsb1,1.25
same,SPOT peptide array binding signal intensity,CaLsb4,≤ 0
same,SPOT peptide array binding signal intensity,CaMyo5,4.5
same,SPOT peptide array binding signal intensity,CaNbp2,600
same,SPOT peptide array binding signal intensity,CaRvs167,49
same,SPOT peptide array binding signal intensity,CaRvs167-3,17
same,SPOT peptide array binding signal intensity,CaSho1,730
same,SPOT peptide array binding signal intensity,CaSla1-D1-D2,≤ 0
same,SPOT peptide array binding signal intensity,CaSla1-D3,5.75
same,SPOT peptide array binding signal intensity,ScAbp1,3
same,SPOT peptide array binding signal intensity,ScBbc1,≤ 0
same,SPOT peptide array binding signal intensity,ScBem1-D1,1
same,SPOT peptide array binding signal intensity,ScBzz1-D1,40
same,SPOT peptide array binding signal intensity,ScBzz1-D2,37.5
same,SPOT peptide array binding signal intensity,ScCyk3,50
same,SPOT peptide array binding signal intensity,ScFus1,2030
same,SPOT peptide array binding signal intensity,ScHof1,≤ 0
same,SPOT peptide array binding signal intensity,ScHse1,472
same,SPOT peptide array binding signal intensity,ScLsb1,≤ 0
same,SPOT peptide array binding signal intensity,ScLsb2,≤ 0
same,SPOT peptide array binding signal intensity,ScLsb3,≤ 0
same,SPOT peptide array binding signal intensity,ScLsb4,≤ 0
same,SPOT peptide array binding signal intensity,ScMyo3,≤ 0
same,SPOT peptide array binding signal intensity,ScMyo5,1
same,SPOT peptide array binding signal intensity,ScNbp2,78.5
same,SPOT peptide array binding signal intensity,ScPex13,≤ 0
same,SPOT peptide array binding signal intensity,ScRvs167,1.67
same,SPOT peptide array binding signal intensity,ScSho1,1050
same,SPOT peptide array binding signal intensity,ScSla1-D1-D2,≤ 0
same,SPOT peptide array binding signal intensity,ScSla1-D3,1
same,SPOT peptide array binding signal intensity,SpAbp1-D1,3.5
same,SPOT peptide array binding signal intensity,SpBbc1,2
same,SPOT peptide array binding signal intensity,SpBzz1-D1,111
same,SPOT peptide array binding signal intensity,SpBzz1-D2,≤ 0
same,SPOT peptide array binding signal intensity,SpCyk3,24
same,SPOT peptide array binding signal intensity,SpHof1,45
same,SPOT peptide array binding signal intensity,SpHof1-2,22.5
same,SPOT peptide array binding signal intensity,SpHof1-3,637
same,SPOT peptide array binding signal intensity,SpHse1,1630
same,SPOT peptide array binding signal intensity,SpLsb1,≤ 0
same,SPOT peptide array binding signal intensity,SpLsb4,≤ 0
same,SPOT peptide array binding signal intensity,SpMyo1,4.25
same,SPOT peptide array binding signal intensity,SpNbp2,160
same,SPOT peptide array binding signal intensity,SpPex13,1
same,SPOT peptide array binding signal intensity,SpRvs167,≤ 0
same,SPOT peptide array binding signal intensity,SpSla1-D1-D2,1
same,SPOT peptide array binding signal intensity,SpSla1-D3,≤ 0
B2,SPOT peptide array binding signal intensity,AgAbp1,≤ 0
same,SPOT peptide array binding signal intensity,AgBbc1,2.75
same,SPOT peptide array binding signal intensity,AgBem1-D1,11.5
same,SPOT peptide array binding signal intensity,AgBzz1-D1,44
same,SPOT peptide array binding signal intensity,AgBzz1-D2,77
same,SPOT peptide array binding signal intensity,AgCyk3,7
same,SPOT peptide array binding signal intensity,AgFus1,68
same,SPOT peptide array binding signal intensity,AgHof1,13.8
same,SPOT peptide array binding signal intensity,AgHse1,616
same,SPOT peptide array binding signal intensity,AgLsb1,2
same,SPOT peptide array binding signal intensity,AgLsb4,25
same,SPOT peptide array binding signal intensity,AgMyo5,1
same,SPOT peptide array binding signal intensity,AgNbp2,0.5
same,SPOT peptide array binding signal intensity,AgRvs167,2.33
same,SPOT peptide array binding signal intensity,AgSho1,9.5
same,SPOT peptide array binding signal intensity,AgSla1-D1-D2,3
same,SPOT peptide array binding signal intensity,AgSla1-D3,4
same,SPOT peptide array binding signal intensity,CaAbp1-D1,≤ 0
same,SPOT peptide array binding signal intensity,CaAbp1-D2,≤ 0
same,SPOT peptide array binding signal intensity,CaBbc1,1.5
same,SPOT peptide array binding signal intensity,CaBem1-D1,1
same,SPOT peptide array binding signal intensity,CaBzz1-D1,72
same,SPOT peptide array binding signal intensity,CaBzz1-D2,26.2
same,SPOT peptide array binding signal intensity,CaCyk3,2
same,SPOT peptide array binding signal intensity,CaFus1,1120
same,SPOT peptide array binding signal intensity,CaHof1,1
same,SPOT peptide array binding signal intensity,CaHse1,6.5
same,SPOT peptide array binding signal intensity,CaLsb1,1
same,SPOT peptide array binding signal intensity,CaLsb4,≤ 0
same,SPOT peptide array binding signal intensity,CaMyo5,27.2
